From PubChem BioAssay
TLR4 MyD88 blk = blocks binding of human TLR4 to MyD88; Cell-based TLR4-MyD88 binding inhibition assay; inhibition, % at 10 µM; hit rate 0.06% among 16,000; AID 811; in the data active = inhibition above about 45%
S1P1 agonist = S1P1 (human) receptor agonism | AID 1044 | activation, % at 4.5 µM | S1P1 agonist cell-based reporter assay | hit rate 1.5% among 16,000 | P21453; in the data active = activation above about 80%
Target sequence (P21453 whole entry, looked up): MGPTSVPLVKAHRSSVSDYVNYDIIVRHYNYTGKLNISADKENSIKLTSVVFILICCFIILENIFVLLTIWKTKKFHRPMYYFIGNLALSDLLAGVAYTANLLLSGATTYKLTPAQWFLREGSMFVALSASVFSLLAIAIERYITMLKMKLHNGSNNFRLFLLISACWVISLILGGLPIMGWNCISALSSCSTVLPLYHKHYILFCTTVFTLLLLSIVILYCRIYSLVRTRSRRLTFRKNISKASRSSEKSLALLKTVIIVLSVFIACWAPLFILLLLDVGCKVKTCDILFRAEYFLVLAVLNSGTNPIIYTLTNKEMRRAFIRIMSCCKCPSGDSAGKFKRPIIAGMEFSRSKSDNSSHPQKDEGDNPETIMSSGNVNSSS
KOR antag MB = blocks the human kappa opioid receptor, Maybridge compounds; OPRK1 cells, antagonist mode, fluorescence readout; inhibition, % at 9 µM; hit rate 0.4% among 16,000; P41145; in the data active = inhibition above about 50%
rat GALR2 ag = activates the rat galanin receptor 2. AID 833. activation, % at 10 µM. O08726. hit rate 0.5% among 16,000. cell-based GALR2 agonist screen; in the data active = activation above about 15%
A number is an active result; . = inactive; / = no result given. A selection: hits, their analogues and other compounds. The true share with any hit is near 2.6%.

SMILES	TLR4 MyD88 blk	S1P1 agonist	KOR antag MB	rat GALR2 ag
COc1ccc2[nH]c(=S)[nH]c2c1	.	.	.	.
CC(C)n1c(SCC(=O)NNC(=O)c2c(F)cccc2F)nc2cc(C(F)(F)F)ccc21	.	.	.	.
O=C(OCc1ccc(C(F)(F)F)cc1)c1ccc([N+](=O)[O-])o1	.	.	.	.
Clc1ccc2c(Nc3ccc4c(c3)OCO4)ccnc2c1	/	.	51	.
FC(F)(F)c1cc(-c2ccc(-c3ccn[nH]3)o2)cc(C(F)(F)F)c1	.	102	.	.
CN(C)Nc1ccc([N+](=O)[O-])c(NN(C)C)c1C#N	.	81	.	.
Cc1nnc(SCc2ccc([N+](=O)[O-])cc2)s1	.	.	.	.
COc1cc(N2CCCC2)c([N+](=O)[O-])cc1[N+](=O)[O-]	.	.	.	.
CCOC(=O)c1sc(-c2ncc(C(F)(F)F)cc2OCC)nc1C	.	.	.	.
N#Cc1cccnc1OCC(F)(F)F	.	.	.	.
N#C/C(=C\c1cccc(OCc2ccccc2)c1)c1ccccn1	.	.	.	.
O=C(Oc1cccc2c1CCC2=O)c1ccccc1	.	.	.	.
CSc1nnc(-c2sc3nc(C)cc(C)c3c2N)n1Cc1ccccc1	.	.	.	29
c1ccc(-c2nsc(-n3ccc(-c4cccs4)n3)n2)cc1	.	.	.	20
O=[N+]([O-])c1cc(C(F)(F)F)cc([N+](=O)[O-])c1O/N=C1\CSCc2ccccc21	.	.	.	40
Cc1c(S(=O)(=O)c2ccc(Cl)cc2)csc1C(=O)Nc1ccc(F)cc1F	.	.	.	22
COc1ccc(CCN2C(=O)CSC2=Nc2ccc(C(C)C)cc2)cc1OC	.	108	.	.
N#C/C(=C\c1ccc(C#Cc2ccccc2)s1)C(=O)c1ccco1	.	.	.	16
Cn1cnc(S(=O)(=O)Oc2cccnc2)c1	.	.	.	.
COC(=O)c1cccc(NS(=O)(=O)c2ccc(Cl)cc2)c1	.	.	.	.
Cc1c(C(=O)Oc2cccc(C(F)(F)F)c2)n(C)oc1=O	.	.	.	56
O=C(OC1CCSC1)c1cc(C(F)(F)F)cc(C(F)(F)F)c1 (configuration not stated)	.	120	.	.
O=S(=O)(Nc1ccc(C(F)(F)F)cc1Cl)c1cc(Br)c(Cl)s1	.	113	.	.
CN(C)c1cc(NC(=O)Nc2ccccc2)c2ccccc2n1	.	.	57	.
COc1ccc(C2C3CCc4ccccc4C3=NN2C(C)=O)cc1 (configuration not stated)	.	.	.	.
SMILES	TLR4 MyD88 blk	S1P1 agonist	KOR antag MB	rat GALR2 ag
Cc1csc(C(=O)Nc2cc(C(F)(F)F)cc(C(F)(F)F)c2)c1	.	.	.	.
COc1ccc(N2C(=O)C=CC2=O)cc1OC	.	.	.	.
CC(C)(C)c1ccc(NC(=O)c2ccc(N3C(=O)CSCC3=O)cc2)cc1	/	93	.	.
CCSC(SCC)[C@@H](O)[C@H](O)[C@H](O)[C@@H](O)CO	.	.	.	.
O=S(=O)(O)c1ccc2[nH]c(=S)[nH]c2c1	.	.	.	60
CCOC(=O)/C(C#N)=C/c1ccc(OC)c(OC)c1	.	.	.	.
Cc1ccc(-n2[nH]c(C)cc2=O)cc1	.	.	.	.
O=C(Nc1ccc(F)c(Cl)c1)c1cc(Br)ccc1O	.	109	70	.
N#C/C(=C\c1cc(C#Cc2ccccc2)cs1)C(=O)c1ccco1	.	.	.	.
Cc1ccc(Nc2ccnc3cc(Cl)ccc23)cc1F	.	.	.	.
CSc1sc(C(=O)NCC2CC2)cc1S(=O)(=O)C(C)C	.	.	.	17
O=C(C1CCCCC1)N1CCN(S(=O)(=O)c2cc(Cl)c(Cl)cc2Cl)CC1	.	.	.	.
CC(C)(C)OC(=O)N1CCN(c2ccc(NS(=O)(=O)c3ccc(Cl)cc3)cn2)CC1	.	.	.	.
CCOC(=O)Cn1c(=O)c2ccsc2c2c(C#N)c(SC)sc21	.	.	.	139
Clc1ccc(CSc2nnc(-n3cccc3)s2)cc1	.	80	.	.
c1ccc(COc2ccc(CCC3OCCO3)cc2)cc1	.	.	.	15
CC(=O)Nc1ccc(NC(=O)c2c(Cl)cccc2Cl)c(C)c1	.	.	.	41
O=C1/C(=C/c2ccco2)CC/C1=C\c1ccco1	.	.	.	.
CC(=O)Nc1ccc(NC(=O)Nc2ccccc2)cc1	.	.	.	.
CCn1c2ccccc2c2cc(N3C(=O)C=CC3=O)ccc21	.	110	.	.
O=S(=O)(c1cc(Br)c(Cl)s1)N1C=CC(C(F)(F)F)=NCC1	.	.	.	.
COc1ccc(OC)c(/C=C(\C#N)C(N)=O)c1	.	92	.	.
O=C(Oc1cccc2c1C(=O)C=CC2=O)c1ccccc1	.	102	.	.
S=C(SCc1ncon1)N1CCOCC1	.	.	.	.
CSc1ccc(/C=C/c2onc(C)c2[N+](=O)[O-])s1	.	.	106	.
SMILES	TLR4 MyD88 blk	S1P1 agonist	KOR antag MB	rat GALR2 ag
CCSc1ccc2c3c(cccc13)C(=O)N(Cc1ccccc1)C2=O	.	.	.	128
O=[N+]([O-])c1ccc(-c2ccc(/C=N/Nc3ccccc3)o2)cc1	.	82	81	.
CCOC(=O)C(=CNNC(=O)c1cnn(-c2ccc([N+](=O)[O-])cc2)c1C(F)(F)F)C(=O)OCC	.	.	.	.
Cc1nc(-c2ccccc2)no1	.	.	.	.
Cc1cc(NC(=O)CN2CCOCC2)n(-c2ccccc2)n1	.	.	.	137
CCOC(=O)CSc1sc(C(=O)OCC)c(-c2cccs2)c1C#N	.	.	.	.
C/C(=N\NC(=S)NC(C)(C)C)c1sc(-c2ncc(C(F)(F)F)cc2Cl)nc1C	.	.	.	19
COc1ccccc1C1CCN(c2ccc(CO)cc2[N+](=O)[O-])CC1	.	92	.	.
OC[C@@H](O)[C@H](O)[C@H](O)[C@@H](O)C(SCc1ccccc1)SCc1ccccc1	.	103	.	.
S=C(SCc1ncon1)N1CCCC1	.	83	.	.
Cc1nnsc1C(=O)Nc1ccccc1SCc1cccc(C(F)(F)F)c1	.	88	.	.
Cc1oc(-c2ccc(Cl)cc2)cc1-c1ccn[nH]1	.	.	.	.
CN(C)/C=C/C=c1/c(=O)c2cccc3cccc1c32	.	102	.	.
N/C(=N\OC(=O)c1cccc(C(F)(F)F)c1)C1CSCCS1 (configuration not stated)	.	.	.	.
Nc1ncc(Br)cc1[N+](=O)[O-]	.	.	.	.
CN(C)c1ccc(/C=C/c2cc[n+](Cc3ccc(F)cc3)cc2)cc1	51	.	.	.
CN(C)c1ccc(/C=C/c2ccccc2)cc1	.	.	.	.
Cc1c(C(=O)NNc2cc(C(F)(F)F)ccc2Cl)n(C)oc1=O	.	.	.	.
O=[N+]([O-])c1ccc(OS(=O)(=O)c2cccc3nsnc23)cc1	.	.	.	47
COc1ccc(CCNC(=O)c2ccccc2)cc1OC	.	.	.	.
N#Cc1c(Cl)cccc1Oc1ccc(-c2ccnc(N)n2)cc1	.	.	.	.
O=c1[nH]cc(Cl)cc1Cl	.	.	.	.
S=C(NCC1CCCO1)N/N=C/c1ccc(Cl)cc1 (configuration not stated)	.	.	.	.
COc1ccc(CCNC(C#N)c2ccco2)cc1OC (configuration not stated)	.	105	.	.
